Results taken from ChEMBL document CHEMBL3988442, “University of Dundee, Small-Polar-MMV Screening Library” (2021).
The campaign covered roughly 48,000 compounds. About 13,000 (27%) showed an effect of 50% or more. The list shows a part of the results.

Each molecule was assayed on Wolbachia pipientis (assay: Anti-Wolbachia Cell-Based Screen). Details: 5 µM.
Type: functional
Design: scale not given: in the data most compounds retested in dose-response had high values

Row | SMILES | Percent Effect [%]
1 | CSc1nccc(N2CCN(C)C3(CCNC(=O)CC3)C2)n1 (stereo unspecified) | -8.805
2 | CCN(CC)C(=O)C1CCC2(CCNCC2)CO1.Cl (stereo unspecified) | 2.217
3 | CS(=O)(=O)N1CCC(Nc2ccc(C#N)c(C(F)(F)F)c2)CC1 | -23.63
4 | CC(C)c1nc(C2CCCNC2)no1.Cl (stereo unspecified) | -31.86
5 | Cc1noc(C)c1C(=O)N1CCC2(CC1)c1nc[nH]c1CCN2C | 14.77
6 | COc1c(CNCCc2c[nH]c3ccccc23)c(C(C)C)nn1C | 95.04
7 | CC[C@]12CN3C[C@](C)(CN(C1)C3c1[nH]c(=O)[nH]c(=O)c1C)C2=O (stereo partly specified) | 105.1
8 | CN(C)C(=O)CN1CCN(c2ncccn2)[C@@H]2CS(=O)(=O)C[C@@H]21 | -3.142
9 | Cc1cccnc1CC(C)NC1CCSCC1 (stereo unspecified) | -10.51
10 | COCCN(C)C(C)Cc1ccccc1OC (stereo unspecified) | -4.833
11 | COc1cccc(CC(C)NC(=O)NC(C)C)c1 (stereo unspecified) | -4.746
12 | Fc1cnc(N2CCN3C[C@H](Oc4cncnc4)C[C@H]3C2)nc1.O=C(O)C(F)(F)F.O=C(O)C(F)(F)F | 110.2
13 | Cc1ncsc1CN1C[C@H](OCc2ccncc2)[C@H]2OCCC[C@H]21.O=C(O)C(F)(F)F.O=C(O)C(F)(F)F | -13.88
14 | CNCc1cn(C[C@H]2C[C@@H]3CCN2C[C@@H]3C(=O)NC2CCCCC2)nn1 | -0.1027
15 | Cc1csc([C@H]2C[C@@H]3CCN(Cc4cc(C)on4)C[C@H]3O2)n1 | 115.5
16 | Cc1cc(C(=O)NCC(=O)N2CCOCC2)nn1C(C)(C)C | 90.04

Row | SMILES | Percent Effect [%]
17 | CCCn1ncc(CN2CCCC(C(=O)c3ccc(SC)cc3)C2)c1C (stereo unspecified) | -6.021
18 | O=C(O)C(F)(F)F.c1cnc(N2CCO[C@@H]3CN(Cc4ccoc4)C[C@@H]3C2)nc1 | 98.59
19 | O=C(c1cccnc1-n1cncn1)N1CCC(Nc2ccccc2)CC1 | 0.1986
20 | N#Cc1cccc(CN2C[C@@H]3CN(c4ncccn4)C[C@@H]3C2)c1.O=C(O)C(F)(F)F | 114.7
21 | O=C(O)C(F)(F)F.O=C(O)C(F)(F)F.O=C(O)C(F)(F)F.c1ccc(CO[C@@H]2CO[C@@]3(CCN(Cc4ccccn4)C3)C2)nc1 | 19.79
22 | Cc1oc(-c2ccco2)nc1CC(=O)N1CCN(CC(C)O)CC1 (stereo unspecified) | 16.55
23 | O=C(N1CCCC1)N1C[C@@H]2CCNC[C@@H]21 | -24.15
24 | Cc1cccc(CN2CC[C@@H]3[C@@H]2CCN3C(=O)Cc2cccs2)n1.O=C(O)C(F)(F)F.O=C(O)C(F)(F)F | 101.6
25 | Cc1ccc(C(=O)N2CC[C@H]3[C@H]2CCN3CC2CCOCC2)cn1 | 4.595
26 | O=C(O)C(F)(F)F.O=C(c1ccc[nH]1)N1CCC2(CCCN2Cc2cccnc2)CC1 | -12.51
27 | CCc1ccc(CN2C[C@H](OC)[C@H]3COC[C@H]32)o1.O=C(O)C(F)(F)F | 106.4
28 | c1ccc(CCN2C[C@@H]3OCCN(c4ncccn4)[C@@H]3C2)cc1 | 21.57
29 | Clc1cc(N2CCN3CCCCC3C2)nc2[nH]ccc12 (stereo unspecified) | 91.81
30 | COCCN1CC[C@]2(CN(Cc3cccnc3)C[C@H]2C)C1=O.O=C(O)C(F)(F)F.O=C(O)C(F)(F)F | 106.1
31 | O=C1O[C@@H]2CN(Cc3ccsc3)C[C@@H]2N1Cc1ccccn1 | -2.572
